Measurements taken from PubChem BioAssay (NCI).
The panel holds about 79,000 compounds, 15% with a hit somewhere; the sample as a whole holds those more often. A number with no mark means an inactive call. The source made the active and inactive calls. Cut-off read from the data, not from the text of the source: active = growth inhibition above about 70%; inactive = the rest.

Tests used:
[1] = NCI Yeast Anticancer Drug Screen. Data for the rad50 strain (AID 155);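 note: 0% = growth of vehicle-only cultures of the same strain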; conditions: S. cerevisiae rad50 strain growth inhibition, hits give high values
How it was run: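 Inhibition values express reduced yeast growth in compound-treated cultures relative to vehicle-treated controls.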

[2] = NCI Yeast Anticancer Drug Screen. Data for the mec2-1 strain (AID 157); conditions: S. cerevisiae mec2-1 strain, hits give high values
How it was run: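 Readout is yeast growth inhibition, normalised to vehicle-treated controls, in the mec2-1 strain exposed to compound.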

[3] = NCI Yeast Anticancer Drug Screen. Data for the sgs1 mgt1 strain (AID 161);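 note: 0% = growth of cultures given vehicle only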; conditions: S. cerevisiae sgs1 mgt1 strain, hits give high values
How it was run: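 Growth of a repair-deficient yeast mutant was monitored after compound treatment and expressed as inhibition relative to vehicle-treated cultures.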

[4] = NCI Yeast Anticancer Drug Screen. Data for the cln2 rad14 strain (AID 165);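 note: 0% = growth equal to vehicle treated cultures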; conditions: S. cerevisiae cln2 rad14 strain, hits give high values
How it was run: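 Relative to vehicle controls, growth inhibition of compound-treated cln2 rad14 yeast was recorded.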

[5] = NCI Yeast Anticancer Drug Screen. Data for the bub3 strain (AID 167); conditions: S. cerevisiae bub3 mutant strain, hits give high values
How it was run: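 Steps: expose the mutant yeast strain to compound; grow alongside vehicle-treated cultures; measure growth; express inhibition against the vehicle cultures.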

[6] = NCI Yeast Anticancer Drug Screen. Data for the mlh1 rad18 strain (AID 175); conditions: S. cerevisiae mlh1 rad18 strain growth inhibition, hits give high values
How it was run: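 Test agents were incubated with a yeast strain of defined genotype (DNA damage repair defect). Inhibition of growth was derived by comparison with vehicle-exposed cultures.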

[7] = at 5.0 µM (retest, dose inferred, filed as 0.5)
[8] = at 50.0 µM (retest, dose inferred, filed as 5.0)

SMILES	growth inhibition [1, 7]	growth inhibition [1, 8]	growth inhibition ([1]; at 50.0 µM)	growth inhibition [2, 7]	growth inhibition [2, 8]	growth inhibition ([2]; at 50.0 µM)	growth inhibition [3, 7]	growth inhibition [3, 8]	growth inhibition ([3]; at 50.0 µM)	growth inhibition [4, 7]	growth inhibition [4, 8]	growth inhibition ([4]; at 50.0 µM)	growth inhibition [5, 7]	growth inhibition [5, 8]	growth inhibition ([5]; at 50.0 µM)	growth inhibition [6, 7]	growth inhibition [6, 8]	growth inhibition ([6]; at 50.0 µM)
CCNCCNc1cc(O)c2c(c1O)C(=O)c1ccccc1C2=O	73% (active)	98% (active)	87.2% (active)	92% (active)	98% (active)	84.9% (active)	78% (active)	98% (active)	83.5% (active)	30%	83% (active)	67.8%	96% (active)	98% (active)	78.5% (active)	91% (active)	98% (active)	91.7% (active)
O=C(O)C(Br)C(Br)c1ccccc1[N+](=O)[O-] (centres undefined)	15%	81% (active)	96.5% (active)	8%	60%	89% (active)	20%	79% (active)	95% (active)	21%	72% (active)	77.2% (active)	3%	79% (active)	96% (active)	11%	85% (active)	92% (active)
Cc1cc(-c2ccccc2)nc2nc3ccccc3n12	2%	30%	7.95%	16%	21%	5.8%	-11%	67%	12.4%	14%	43%	-30.7%	21%	82% (active)	29.2%	-6%	45%	31.6%
CC12CCCC1C1CC=C3CC(OC=O)CCC3(C)C1CC2 (centres undefined)	1%	4%	13.4%	10%	3%	1.5%	0%	25%	40.9%	-37%	-5%	38.8%	-8%	44%	-13.4%	-1%	-2%	-12.3%
CC(=O)/C(=C\c1ccccc1Cl)C(=O)CCN(C)C	-35%	93% (active)	37.4%	8%	96% (active)	38.1%	0%	94% (active)	74% (active)	6%	97% (active)	20.6%	7%	97% (active)	18.4%	-17%	97% (active)	80.8% (active)
COc1ccc2nc3cc(Cl)ccc3c(NCCNc3c4ccc(Cl)cc4nc4ccc(OC)cc34)c2c1	34%	97% (active)	98.5% (active)	26%	97% (active)	92.8% (active)	20%	99% (active)	96.2% (active)	37%	90% (active)	98.4% (active)	16%	97% (active)	99.2% (active)	28%	97% (active)	97.3% (active)
N#C/C=C(\c1ccccc1)c1c[nH]c2ccccc12	-144%	97% (active)	97.5% (active)	-46%	99% (active)	98.1% (active)	-62%	98% (active)	98.7% (active)	-58%	98% (active)	95.8% (active)	-63%	97% (active)	97% (active)	-120%	98% (active)	98.2% (active)
O=c1c(S(=O)(=O)Oc2ccccc2)coc2cc(F)ccc12	99% (active)	100% (active)	81.7% (active)	99% (active)	100% (active)	86.7% (active)	99% (active)	100% (active)	90.2% (active)	99% (active)	100% (active)	91.5% (active)	99% (active)	100% (active)	91% (active)	99% (active)	100% (active)	93.1% (active)
CCC(c1ccc(O)c(C2CCCCC2)c1)C(CC)c1ccc(OC(=O)c2ccccc2)c(C2CCCCC2)c1 (centres undefined)	0%	-2%	-16.8%	-21%	10%	-10.8%	-11%	11%	-17.1%	-4%	-8%	26.8%	0%	-6%	1.15%	-14%	-9%	-8.9%
N#Cc1cc2cccn2c2c1cnn2-c1ccccc1	-6%	-5%	19%	8%	4%	-6.8%	-1%	-11%	-1.5%	3%	7%	9.65%	6%	5%	-46.9%	-10%	12%	-2.95%
Cn1c(C(C)(C)OC(=O)Oc2ccccc2)cnc1[N+](=O)[O-]	0%	51%	37.1%	-1%	24%	16.8%	3%	68%	65.5%	4%	31%	30.4%	0%	4%	1.35%	9%	54%	38.8%
Cc1ccc(N)c(Cc2c(O)ccc3ccccc23)c1	2%	79% (active)	98.2% (active)	4%	75% (active)	98.7% (active)	1%	79% (active)	98.8% (active)	-7%	64%	98.5% (active)	0%	66%	98.7% (active)	1%	82% (active)	98.6% (active)
COC(=O)[C@H]1O[C@H]1c1ccncc1	0%	-5%	18.2%	3%	-2%	1.65%	5%	-2%	18.2%	-1%	-17%	53.8%	3%	-2%	6.2%	0%	-13%	8.2%
COc1ccc(C(=O)Nc2ccc(O)c(=O)cc2)cc1	2%	42%	93.5% (active)	38%	59%	17.8%	25%	66%	73.3% (active)	14%	2%	-60.6%	16%	15%	87.4% (active)	21%	77% (active)	55.6%
O=C(Nc1c(Cl)cccc1Cl)Oc1cccc2cccnc12	58%	97% (active)	88.5% (active)	35%	98% (active)	90.6% (active)	60%	99% (active)	90.6% (active)	20%	98% (active)	88% (active)	42%	96% (active)	89.4% (active)	57%	97% (active)	88.3% (active)
CC(C)(CCBr)[N+](=O)[O-]	-151%	-161%	0.55%	-47%	-54%	16%	-61%	-62%	8.35%	-52%	-68%	43.9%	-75%	-84%	5.85%	-225%	-127%	0.35%
COc1cccnc1/C=N/NC(N)=S	-4%	58%	69.5%	-4%	59%	69.9%	-4%	63%	73.9% (active)	-6%	19%	48.5%	0%	60%	75.5% (active)	-5%	70% (active)	71.9% (active)
O=C1C(c2ccccc2)=S=C2C=CC=CN12	2%	67%	85.2% (active)	-1%	41%	41.1%	2%	79% (active)	16.8%	-1%	17%	-0.75%	-4%	72% (active)	41.5%	19%	95% (active)	79.3% (active)
